TTR transcr act – TTR transcription activation, primary screen. SH-SY5Y TTR promoter Gaussia luciferase, luminescence; 100% = recombinant luciferase protein wells. activation, % at 16.7 µM. 1.3% of 92,000 active. AID 1117267;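 active = activation above the mean of all tested compounds plus 3 SD, cut at about 9.5% in these data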;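 also: cells exposed to compounds for one day before reading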
HuH7 TTR inh – HuH7 TTR transcription inhibition, counter-screen | shares compounds with TTR transcr act | HuH7 TTR promoter-Gaussia luciferase reporter, luminescence | inhibition, % at 16.7 µM | 4% of 1,100 active;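 active = average inhibition above the solvent-only control wells' mean plus 3 SD, cut at about 15% in these data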;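 also: inhibitors lower well luminescence so higher value means more inhibition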
TTR act confirm – human TTR transcription activation, confirmation; shares compounds with TTR transcr act; SHSY5Y TTR promoter Gaussia luciferase, luminescence; 100% = purified Lucia enzyme wells, no cells; activation, % at 16.7 µM; 1,100 tested, under 10 active;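 active = mean activation above a set limit taken from the earlier primary screen, cut at about 11% in these data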
Numbers stand for hits; – = inactive. Only a selection was taken, and hits are over-represented in it overall.

SMILES | TTR transcr act | others
O=C1C(=O)N(Cc2ccc(-c3ccc(F)nc3)cc2)c2ccc(OC(F)(F)F)cc21 | –
COP(=O)(O)C(COCCC(CC(C)C)NC(=O)OCc1ccccc1[N+](=O)[O-])NC(=O)OCc1ccccc1 (stereo unspecified) | –
O=C(Nc1sc2c(c1-c1nc3ccccc3s1)CCNC2)C(F)(F)F | –
CC[n+]1c(C)sc2c(C)cc(C)cc21 | 26 | HuH7 TTR inh=–;TTR act confirm=–
Cc1ccc(C(=O)CC2SC(N)=NC2=O)cc1 (stereo unspecified) | 20 | HuH7 TTR inh=–;TTR act confirm=–
C[C@@H]1COc2cc(Br)ccc2S(=O)(=O)N1Cc1cn(CC2CCCCC2)nn1 | –
Nc1[nH]c(C(=O)c2ccccc2)c(-c2ccc(Cl)cc2Cl)c1C(=O)NCCC1=CCCCC1 | –
COc1ccc(Oc2nc(-c3ccccc3)ncc2S(=O)(=O)c2ccccc2)cc1 | –
COc1ccc(CC(NC(C)=O)C(=O)NC2CCN(C(=O)c3ccc([N+](=O)[O-])cc3)CC2)cc1OC (stereo unspecified) | –
CCOC(=O)C(Cc1ccccc1)CP(=O)(OC)[C@@H](C)NC(=O)OCc1ccccc1 (stereo partly specified) | –
CCn1cc(S(=O)(=O)NC2CCCCC2)cn1 | –
CNC[C@@H]1OCc2ccccc2-c2c(n(C)c3ccccc23)C(=O)N([C@@H](C)CO)C[C@@H]1C | –
O=C(NCc1ccco1)O[C@@H]1CC[C@@]23CCCN2C(=O)CCC[C@H]3C1 | –
C=CC[C@@H](CC(=O)N[C@H](CO)Cc1ccccc1)C(=O)N[C@@H](C)COC(=O)[C@@H](CC=C)Cc1ccc(F)cc1 | –
Cc1cccc(NC(=O)OC2CC3CC2[C@H]2CCCCN2C3)c1 (stereo partly specified) | –
CC(C)CNC(=O)CSc1nnc2ccccn12 | 11 | HuH7 TTR inh=–;TTR act confirm=12
FC(F)(F)Oc1ccc(Cn2ccc3ccc(-c4ccc5ccn(Cc6ccccc6)c5c4)cc32)cc1 | –
CNc1ccccc1/C(O)=C(\C#N)C(=O)NCc1cccs1 | –
COC(=O)CSc1ccc(C#N)c(SCC(=O)OC)c1 | –
Cc1cccc2c1CCC1CN(Cc3ccccc3)S(=O)(=O)N21 (stereo unspecified) | –
Cc1ccnc2nc(C(=O)Nc3nc4ccccc4s3)nn12 | –
C[C@H](CO)N1C[C@H](C)[C@H](CN(C)S(=O)(=O)c2cccc(F)c2)Oc2cc(Br)ccc2S1(=O)=O | –
COC(=O)c1ccc(-c2nc(-c3cccs3)no2)cc1 | 13.4 | HuH7 TTR inh=–;TTR act confirm=–
COc1ccc(CCNC(=O)Nc2ccc3c(c2)[C@@]2(CC(=O)N(CC(C)C)C2c2ccccc2)C(=O)N3C)cc1OC (stereo partly specified) | –
COC(=O)[C@]12C[C@H](CC(=O)NCC34CC5CC(CC(C5)C3)C4)C(=O)N(Cc3ccco3)C1=C[C@H](C(C)C)O[C@@H]2C1CC1 | –
SMILES | TTR transcr act | others
Cc1cccc(CN[C@@H]2CC[C@@]34CCCN3C(=O)CCC[C@H]4C2)c1 | –
O=C(NCC(c1ccccc1)c1ccccc1)[C@H](Cc1ccccc1)NC1(C(=O)NC2CCCCC2)CCCC1 | –
O=[N+]([O-])c1ccc(C=NN2CCNC2=S)o1 | 10.0 | HuH7 TTR inh=–;TTR act confirm=–
COc1ccc(CN2C(=O)CSCCC2(C)c2nnnn2-c2c(C)cccc2C)cc1 (stereo unspecified) | –
COc1ccc(Cn2cc(Cn3c4ccccc4c(=O)n3C(C)C)nn2)cc1 | 16 | HuH7 TTR inh=–;TTR act confirm=–
COC(=O)[C@]12C[C@H](CC(=O)NCc3cccc(C(F)(F)F)c3)C(=O)N(CCc3ccc(OC)c(OC)c3)C1=C[C@H](C1CCCC1)O[C@@H]2C | –
N/C(=N\OC(=O)c1ccccc1)c1cccnc1 | 10.2 | HuH7 TTR inh=–;TTR act confirm=–
CN(C)[C@H]1CCN(c2cccc3c2S(=O)(=O)N2CC[C@@H](C2)O3)C1 | –
CCCCNS(=O)(=O)/C=C/c1cc2c(cc1CNC(=O)OC(C)(C)C)OCO2 | –
c1ccc(CN2CCN(c3ncnc4sccc34)CC2)cc1 | –
CC12COC3(C(=O)NCCc4ccccc4)CC1CCC32C (stereo unspecified) | –
CCOc1ccc(NC(=O)Nc2ccc(Br)cn2)cc1 | –
Cc1sccc1/C=N/NC(=O)c1cccc2ccccc12 | –
O=C(N[C@@H](Cc1ccccc1)C(=O)NCP(=O)(O)OC(Cc1ccccc1)C(=O)O)OCc1ccccc1 (stereo partly specified) | –
N#Cc1cccc(NC(=O)OC2CC3CC2[C@H]2CCCCN2[C@H]3Cc2ccccc2)c1 (stereo partly specified) | –
Clc1ccc2nc(CNc3nc(N4CCOCC4)nc4c3ncn4-c3ccsc3)[nH]c2c1 | –
CC(=O)O[C@H]1[C@H](OC(C)=O)C[C@]2(OC(C)=O)C[C@H]1OC2=O | –
CC(=O)c1ccc(NC(=O)CN2CCC(NC(=O)C3CCCCC3)CC2)cc1 | –
COc1ccc(OCC(=O)NNC(=O)C(=O)Nc2cc(OC)ccc2OC)cc1 | –
Cc1ccc(Nc2c3c(nc4ncnn24)CCC3)cc1 | 19.6 | HuH7 TTR inh=23.6;TTR act confirm=–
COc1ccc2nc(NC(=O)CSc3ccccc3)sc2c1 | –
CCOc1ccccc1CNCCNCC(C)O (stereo unspecified) | –
O=C(NCCc1ccccc1)C1CCCN(S(=O)(=O)c2cccc3nonc23)C1 (stereo unspecified) | 10.0 | HuH7 TTR inh=–;TTR act confirm=–

Screening results as filed in PubChem BioAssay.
